Results: PubChem BioAssay AID1159580 (chemical genetic matrix, 2015)
Among all 5,500 compounds or so, about 2,000 (36%) were called active. Inconclusive results (about 18%) are left out. Rule as the data show it: active = normalized growth mostly below about 0.91 (no sharp cut-off); inconclusive = no clear call, values can overlap the other calls; inactive = mostly above about 0.92. The list shows a part of the results.

Assay: chemical genetic growth profiling, strain panel (AID 1159580);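 also: tested at 20 µM; growth read once vehicle control cultures reached saturation at 30 °C; 1 = growth at the plate median or of vehicle wells; lower values mean less growth of the strain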
Conditions: S. cerevisiae deletion strains, growth OD

Measured: normalized growth

O=c1ccc2c(O)c3ccoc3cc2o1
inactive: locus YAL021C, strain ccr4, hits give low values 0.992 | locus YAL026C, strain drs2, hits give low values 0.974 | locus YAL030W, strain snc1, hits give low values 0.989 | locus YBL061C, strain skt5, hits give low values 0.982 | locus YBR009C, strain hhf1, hits give low values 0.977 | locus YBR023C, strain chs3, hits give low values 0.987 | locus YBR171W, strain sec66, hits give low values 0.983 | locus YBR231C, strain swc5, hits give low values 0.989 | locus YBR279W, strain paf1, hits give low values 0.984 | locus YCL011C, strain gbp2, hits give low values 0.989 | locus YCL016C, strain dcc1, hits give low values 0.986 | locus YCL069W, strain vba3, hits give low values 0.98 | locus YCR088W, strain abp1, hits give low values 0.967 | locus YDL005C, strain med2, hits give low values 0.986 | locus YDL040C, strain nat1, hits give low values 0.99 | locus YDR001C, strain nth1, hits give low values 0.977 | locus YDR069C, strain doa4, hits give low values 0.986 | locus YDR137W, strain rgp1, hits give low values 1.01 | locus YDR159W, strain sac3, hits give low values 0.997 | locus YDR195W, strain ref2 0.957 | locus YDR297W, strain sur2, hits give low values 0.987 | locus YDR334W, strain swr1, hits give low values 0.947 | locus YDR335W, strain msn5, hits give low values 0.994 | locus YDR392W, strain spt3, hits give low values 0.98 | locus YEL003W, strain gim4, hits give low values 0.984 | locus YEL037C, strain rad23, hits give low values 0.984 | locus YEL061C, strain CIN8 (second series), hits give low values 0.965 | locus YER015W, strain faa2, hits give low values 0.993 | locus YER016W, strain bim1, hits give low values 0.994 | locus YER111C, strain swi4, hits give low values 0.995 | locus YER155C, strain BEM2 (second series), hits give low values 0.997 | locus YFR010W, strain ubp6, hits give low values 0.968 | locus YGL167C, strain pmr1, hits give low values 0.986 | locus YGL173C, strain kem1, hits give low values 0.992 | locus YGL227W, strain vid30, hits give low values 0.981 | locus YGL240W, strain doc1, hits give low values 0.99 | locus YGL253W, strain hxk2, hits give low values 0.997 | locus YHR013C, strain ard1, hits give low values 0.956 | locus YHR027C, strain rpn1, hits give low values 0.998 | locus YHR030C, strain SLT2, hits give low values 0.997 | locus YHR079C, strain IRE1, hits give low values 0.985 | locus YHR142W, strain chs7, hits give low values 0.975 | locus YJL092W, strain hpr5, hits give low values 0.983 | locus YJL095W, strain BCK1 (second series), hits give low values 0.972 | locus YJL095W, strain BCK1, hits give low values 0.991 | locus YJL115W, strain asf1, hits give low values 0.965 | locus YJL129C, strain trk1, hits give low values 0.978 | locus YJL154C, strain vps35, hits give low values 0.966 | locus YJL164C, strain tpk1, hits give low values 0.992 | locus YJL166W, strain qcr8, hits give low values 0.963 | locus YJL187C, strain SWE1, hits give low values 0.988 | locus YJR066W, strain TOR1, hits give low values 0.935 | locus YKL160W, strain elf1, hits give low values 0.993 | locus YKR026C, strain gcn3, hits give low values 0.986 | locus YKR091W, strain srl3, hits give low values 0.984 | locus YLL001W, strain dnm1, hits give low values 0.982 | locus YLL026W, hits give low values 0.993 | locus YLL041C, strain sdh2, hits give low values 0.981 | locus YLR027C, strain aat2, hits give low values 0.976 | locus YLR113W, strain HOG1, hits give low values 1 | locus YLR221C, strain rsa3, hits give low values 0.984 | locus YLR258W, strain gsy2, hits give low values 0.987 | locus YLR262C, strain YPT6 (second series), hits give low values 1.01 | locus YLR320W, strain mms22, hits give low values 1.01 | locus YLR342W, strain FKS1, hits give low values 0.984 | locus YLR357W, strain rsc2, hits give low values 0.975 | locus YLR370C, strain arc18, hits give low values 0.984 | locus YLR384C, strain iki3, hits give low values 0.992 | locus YML120C, strain ndi1, hits give low values 0.97 | locus YMR058W, strain fet3, hits give low values 0.98 | locus YMR125W, strain sto1, hits give low values 0.983 | locus YMR129W, hits give low values 0.976 | locus YMR205C, strain PFK2, hits give low values 0.975 | locus YMR231W, strain pep5, hits give low values 0.981 | locus YNL071W, strain lat1, hits give low values 0.979 | locus YNL183C, strain NPR1, hits give low values 0.944 | locus YNL209W, strain ssb2, hits give low values 0.975 | locus YNL248C, strain rpa49, hits give low values 0.941 | locus YNL322C, strain KRE1 (second series), hits give low values 0.984 | locus YNR049C, strain mso1, hits give low values 0.996 | locus YOR001W, strain rrp6, hits give low values 0.975 | locus YOR070C, strain gyp1, hits give low values 0.992 | locus YOR080W, strain dia2, hits give low values 0.987 | locus YOR083W, strain WHI5, hits give low values 0.989 | locus YOR106W, strain vam3, hits give low values 0.977 | locus YOR231W, strain MKK1, hits give low values 0.996 | locus YOR265W, strain rbl2, hits give low values 0.973 | locus YOR270C, strain vph1, hits give low values 0.904 | locus YOR290C, strain snf2, hits give low values 0.991 | locus YPL051W, strain arl3, hits give low values 1.01 | locus YPL078C, strain atp4, hits give low values 0.974 | locus YPL106C, strain sse1, hits give low values 0.978 | locus YPL240C, strain hsp82, hits give low values 0.983 | locus YPL256C, strain CLN2, hits give low values 0.978
